Most compounds without a hit are left out; they make up all but 4.7% or so of the library.
eIF4H FP inh – inhibitors of RNA binding by human eIF4H; actives 0.94% (n = 290,000); AID 2012; eIF4H fluorescence polarization binding assay; Q15056; inhibition, % at 35 µM;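 note: calls also rest on retests at 20 µM and on dose response follow-up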
ALR H2O2 inh – human ALR oxidase inhibition via reduced H2O2; AID 485317; inhibition, % (concentration not given with the values); purified ALR, DTT oxidation, H2O2 HRP-luminol luminescence; actives 3.8% (n = 290,000);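 active = mean replicate inhibition above about 79%, with every replicate also reaching it, limit read from the data; inconclusive = only one of the two criteria met; inactive = mean below limit and not every replicate reaching it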
Target sequence (P55789 whole entry, looked up): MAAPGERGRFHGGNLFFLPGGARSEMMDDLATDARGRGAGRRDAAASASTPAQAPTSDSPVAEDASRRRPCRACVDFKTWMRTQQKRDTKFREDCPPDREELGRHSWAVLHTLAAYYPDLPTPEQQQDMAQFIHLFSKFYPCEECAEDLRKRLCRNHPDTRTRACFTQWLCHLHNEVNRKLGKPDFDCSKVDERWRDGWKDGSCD
UBC9 SUMO inh – inhibitors of human SUMOylation (UBC9); actives 0.36% (n = 290,000); HTRF SUMOylation assay, SAE1/SAE2 + UBC9, in vitro; inhibition, % at 35 µM; in the data active = inhibition above about 50%, passing the limit was not always enough; inconclusive = no clear call, values can overlap the other calls
Efflux pump inh – inhibitors of Candida antifungal efflux pumps expressed in yeast; S. cerevisiae Candida pump triplex, Nile Red efflux; inhibition, % at 10 µM; actives 0.44% (n = 330,000);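 active = plate passing quality check with inhibition over a set limit, or well fluorescence over plate mean plus 4 SD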;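 note: Nile Red retained in pooled yeast measured as flow cytometry median fluorescence; higher means more Nile Red kept so more efflux inhibition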
MLLE-PAM2 inh – blocks PAM2 peptide binding to the PABP1 MLLE domain; actives 0.36% (n = 360,000); inhibition, % at 20 µM; GST-MLLE / FITC-PAM2 fluorescence polarization; P11940; in the data active = inhibition above about 35%, passing the limit was not always enough
PABP FP inh – PABP-poly(A) binding inhibition. P11940. actives 1% (n = 290,000). PABP-poly(A) RNA binding, fluorescence polarization. inhibition, % at 35 µM. AID 2014;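 note: calls also rest on retests at 20 µM and on dose response follow-up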
Cmpd fluor yeast – compound fluorescence in yeast efflux pump counter-screen | shares compounds with Efflux pump inh | S. cerevisiae AD/pABC3, flow cytometry | fluorescence ratio to DMSO, % at 10 µM | actives 4% (n = 1,700) | AID 588517;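 active = fluorescence ratio to DMSO above its plate's cutoff, the plate mean ratio plus 5 SD, cut at about 210% in these data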;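 note: unstained yeast with no Nile Red so the signal is compound autofluorescence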
Mdr1 pump inh – inhibitors of Candida albicans Mdr1 efflux pump; shares compounds with Efflux pump inh; S. cerevisiae AD/CaMDR1, Nile Red efflux, flow cytometry; inhibition, % at 10 µM; actives 1% (n = 1,700); in the data active = inhibition above about 26%;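 note: higher means more Nile Red retained so more efflux inhibition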
CaCdr2 efflux inh – blocks the Candida albicans Cdr2 efflux pump in yeast | shares compounds with Efflux pump inh | S. cerevisiae AD/CaCDR2, Nile Red retention, flow cytometry | Nile Red retention ratio vs DMSO, % at 10 µM | actives 4% (n = 1,700) | AID 588520; in the data active = Nile Red retention ratio vs DMSO above about 190%;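 note: higher ratio means more blocking of Cdr2 efflux of the dye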
CaCdr1 efflux inh – inhibitors of Candida albicans Cdr1 efflux pump; shares compounds with Efflux pump inh; S. cerevisiae AD/CaCDR1, Nile Red efflux, flow cytometry; inhibition, % at 10 µM; actives 1% (n = 1,700);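 active = inhibition above the screen-wide mean plus twice its standard deviation, cut at about 32% in these data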
Large screens that a line does not name were inactive (follow-up assays come after a bar, where shown). Unless noted, the rule behind the calls is not given here.

O=c1c2ccccc2[se]n1-c1ccccc1	Efflux pump inh 4.0, MLLE-PAM2 inh 37.3 (no result: ALR H2O2 inh) | Cmpd fluor yeast inactive | Mdr1 pump inh inactive | CaCdr2 efflux inh inactive | CaCdr1 efflux inh inactive
CCOc1ccc(N2C(=O)/C(=C/c3ccc(C)o3)C(=O)NC2=S)cc1	Efflux pump inh 0.9 (no result: ALR H2O2 inh) | Cmpd fluor yeast inactive | Mdr1 pump inh inactive | CaCdr2 efflux inh inactive | CaCdr1 efflux inh inactive
CC(=O)Cc1c[nH]c2ccccc12	none (no result: ALR H2O2 inh, MLLE-PAM2 inh)
CCC(C)N1C(=O)/C(=C\c2cc3c4c(c2)CCCN4CCC3)C(=O)NC1=S (centres undefined)	ALR H2O2 inh 98.7, Efflux pump inh 0.7 | Cmpd fluor yeast inactive | Mdr1 pump inh inactive | CaCdr2 efflux inh inactive | CaCdr1 efflux inh inactive
CCOC(=O)c1c(-n2c(C)cc(/C=C3\C(=O)NC(=O)N(C)C3=O)c2C)sc2c1CCCC2	eIF4H FP inh inconclusive, PABP FP inh inconclusive
CC(=NCc1cccnc1)c1c(O)n(-c2ccccc2C)c(=O)[nH]c1=O	Efflux pump inh 1.8 | Cmpd fluor yeast inactive | Mdr1 pump inh inactive | CaCdr2 efflux inh inactive | CaCdr1 efflux inh inactive
O=C(Nc1c(F)cc(F)cc1F)c1cccn(Cc2ccccc2)c1=O	Efflux pump inh 0.8 | Cmpd fluor yeast inactive | Mdr1 pump inh inactive | CaCdr2 efflux inh inactive | CaCdr1 efflux inh inactive
CCN1CCN(S(=O)(=O)c2ccc(Cl)c(C(=O)Nc3ccc(C(=O)N(CC)CC)cc3)c2)CC1	none (no result: eIF4H FP inh, PABP FP inh)
Cc1ccc2c(c1)C1CN(C)CCC1N2C(=O)c1ccc(Br)o1 (centres undefined)	Efflux pump inh 0.6 (no result: ALR H2O2 inh) | Cmpd fluor yeast inactive | Mdr1 pump inh inactive | CaCdr2 efflux inh inactive | CaCdr1 efflux inh inactive
O=C1NC(=S)N(C2CC2)C(=O)/C1=C/c1ccc2c(c1)CCN2CCCCl	ALR H2O2 inh 97.9
Cc1cc(/C=C2\C(=O)NC(=O)N(c3ccc(Cl)cc3)C2=O)c(C)n1-c1sc2c(c1C#N)CCCC2	eIF4H FP inh inconclusive, Efflux pump inh 0.8 | Cmpd fluor yeast inactive | Mdr1 pump inh inactive | CaCdr2 efflux inh inactive | CaCdr1 efflux inh inactive
COC(=O)C(O)(c1ccc(NC(=S)NC(=O)c2ccccc2)cc1)C(F)(F)F (centres undefined)	none
CN1CCN(c2ccc([N+](=O)[O-])c3no[n+]([O-])c23)CC1	eIF4H FP inh inconclusive, UBC9 SUMO inh 54.6, PABP FP inh inconclusive
c1cc2c(cc1N1CCOCC1)CNCc1cnnn1-2	none (no result: eIF4H FP inh, ALR H2O2 inh, UBC9 SUMO inh, Efflux pump inh, PABP FP inh)
O=c1c2ccccc2nc(-c2ccccc2)n1-c1ccccc1	none (no result: ALR H2O2 inh)
CN1CCC(O)(c2cccs2)C(C(=O)c2cccs2)C1 (centres undefined)	none
CN(C)CCCN=Cc1c(O)n(CCc2ccc(F)cc2)c(=O)[nH]c1=O	none (no result: ALR H2O2 inh)
CCC(=NCc1cccnc1)c1c(O)n(-c2ccccc2C)c(=O)[nH]c1=O	none (no result: ALR H2O2 inh)
CC12CN3CCN(C1)CC(C)(C3)C2=NN	none (no result: ALR H2O2 inh)
CCCCN1C(=O)/C(=C/c2ccc(N3CCCCCC3)cc2)C(=O)NC1=S	none (no result: MLLE-PAM2 inh)
Clc1ccc(C(c2ccc(Cl)cc2)n2cc[n+](CC(OCc3ccc(Cl)cc3Cl)c3ccc(Cl)cc3Cl)c2)cc1 (centres undefined)	Efflux pump inh 90.4 (no result: eIF4H FP inh, UBC9 SUMO inh, PABP FP inh) | Cmpd fluor yeast inactive | Mdr1 pump inh inactive | CaCdr2 efflux inh active | CaCdr1 efflux inh inactive
CCN1C(=O)/C(=C/c2ccc3c(c2)CCN3CCCCl)C(=O)NC1=S	ALR H2O2 inh 98.1
CN(C)CCCN=Cc1c(O)n(CCc2ccccc2)c(=O)[nH]c1=O	eIF4H FP inh 95.5
CCc1ccc(C2=NN(CCC(=O)N3CCC4(CC3)OCCO4)C(=O)CC2)cc1	none
O=[N+]([O-])c1cc(-n2cnnn2)c(O)c([N+](=O)[O-])c1	none (no result: ALR H2O2 inh)
C=CCN1C(=O)/C(=C/c2ccc3c(c2)CCCN3CCC)C(=O)NC1=S	ALR H2O2 inh 99.1
CCC(C)N1C(=O)/C(=C\c2ccc(N3CCCCCC3)cc2)C(=O)NC1=S (centres undefined)	none
COc1ccc(-c2ccc3c(c2)CN(C(=O)C(C)(C)C)Cc2cnnn2-3)cc1	none (no result: eIF4H FP inh, ALR H2O2 inh, UBC9 SUMO inh, Efflux pump inh, PABP FP inh)
C=CCN1C[C@@H](C)N(C(c2ccc(C(=O)N(CC)CC)cc2)c2cccc(OC)c2)C[C@@H]1C (some centres undefined)	none (no result: eIF4H FP inh, UBC9 SUMO inh, PABP FP inh)
